Compounds with a hit are over-represented: about 2% of the library has one in this group of screens.
MCL1 BIM primary: inhibitors of MCL1 binding to BIM-BH3, primary screen, biochemical, fluorescence polarization. Induced myeloid leukemia cell differentiation protein Mcl-1 (Homo sapiens), Q07820. GST-MCL1 / FITC-Bim-BH3 fluorescence polarization. 320,000 compounds, 0.68% hits. inhibition, % at 10.9 µM;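 active means inhibition above the mean inhibition of all tested compounds plus 3 SD, set per campaign, cut at about 40% in these data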;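 further: 0% = DMSO wells and 100% = unlabeled Bim-BH3 peptide control; higher means more loss of mP so more displacement of Bim peptide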
Target sequence (Q07820 whole entry, looked up): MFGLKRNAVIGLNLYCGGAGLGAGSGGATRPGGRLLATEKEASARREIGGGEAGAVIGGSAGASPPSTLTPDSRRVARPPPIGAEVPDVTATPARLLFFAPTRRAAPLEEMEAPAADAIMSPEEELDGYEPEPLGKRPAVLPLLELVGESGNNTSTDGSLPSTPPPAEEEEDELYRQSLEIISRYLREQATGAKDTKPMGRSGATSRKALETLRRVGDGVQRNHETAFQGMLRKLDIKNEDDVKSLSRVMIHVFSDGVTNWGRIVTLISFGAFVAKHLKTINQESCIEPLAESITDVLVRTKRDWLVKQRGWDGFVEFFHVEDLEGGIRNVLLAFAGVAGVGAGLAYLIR
Mcl1-Bid inh: Mcl-1/Bid binding inhibitors, primary screen, biochemical, TR-FRET, 1536-well; inhibition, % at 21.7 µM; 220,000 compounds, 0.97% hits; Induced myeloid leukemia cell differentiation protein Mcl-1 (Homo sapiens), Q07820; TR-FRET Mcl-1/Bid-Dy647 peptide binding;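 active means compounds that cut the binding signal by more than half at the single screening dose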;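 further: His-tagged Mcl-1 with europium anti-His antibody binding Bid BH3 peptide; 0% = Mcl-1 plus peptide wells and 100% = peptide-only wells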
Mcl1 Noxa PPI: Mcl-1/Noxa binding inhibitors, primary screen, biochemical, TR-FRET, 1536-well; TR-FRET Mcl-1/Noxa peptide binding, 2 h; AID 1022, 2008; 220,000 compounds, 1.5% hits; inhibition, % at 21.7 µM;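 active means compounds that cut the protein-peptide binding signal by more than 50% relative to plate controls in a single-dose test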;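 further: His-tagged Mcl-1 with rhodamine Noxa BH3 peptide and terbium anti-His antibody; 0% = Mcl-1 plus Noxa peptide wells and 100% = peptide-only wells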
Bim-Mcl-1: inhibitors of Bim peptide binding to Mcl-1, primary screen, biochemical, bead-based flow cytometry, multiplex | Induced myeloid leukemia cell differentiation protein Mcl-1 (Homo sapiens), Q07820 | Bim peptide-Mcl-1 binding | inhibition, % at 10 µM | 190,000 compounds, 0.1% hits; in the data active means inhibition above about 40%;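 further: 0% = no compound tracer wells and 100% = peptide blocker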
BCLXL inh confirm: Bcl-xL inhibitors blocking Bim BH3 binding, confirmation, counter-screen for MCL1 inhibitor project, biochemical, fluorescence polarization; shares compounds with MCL1 BIM primary; GST-Bcl-xL / FITC-Bim BH3 peptide FP binding; inhibition, % at 10.9 µM; 1,700 compounds, 54% hits;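 active means inhibition above a cutoff equal to the mean inhibition of all tested compounds plus 3 SD, cut at about 30% in these data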;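 further: 0% = DMSO wells and 100% = unlabeled Bim BH3 control peptide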
Target sequence (Q07817 whole entry, looked up): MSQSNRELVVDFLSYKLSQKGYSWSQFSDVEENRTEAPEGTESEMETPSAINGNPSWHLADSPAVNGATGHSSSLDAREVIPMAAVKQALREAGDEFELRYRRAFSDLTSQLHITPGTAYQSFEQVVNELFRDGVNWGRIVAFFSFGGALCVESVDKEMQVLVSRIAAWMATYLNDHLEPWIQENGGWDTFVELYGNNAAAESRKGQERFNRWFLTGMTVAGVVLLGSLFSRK
MCL1 BIM confirm: inhibitors of MCL1 binding to BIM-BH3, confirmation, biochemical, fluorescence polarization, triplicate; 1,700 compounds, 61% hits; inhibition, % at 10.9 µM; AID 2168, 2009; shares compounds with MCL1 BIM primary; GST-MCL1 / FITC-Bim-BH3 fluorescence polarization;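 active means inhibition above the average of all tested compounds plus 3 SD, cut at about 40% in these data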;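 further: 0% = DMSO wells and 100% = unlabeled Bim-BH3 control peptide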
* hit, by the source's call; nt = no result shown; + = active, no number.

SMILES | MCL1 BIM primary | Mcl1-Bid inh | Mcl1 Noxa PPI | Bim-Mcl-1 | BCLXL inh confirm | MCL1 BIM confirm
O=C(Cn1c(=O)n(Cc2ccco2)c(=O)c2c3c(sc21)CCCCC3)c1ccccc1 | 43* | -18 | 41 | -4 | 20 | 32
O=C(Nc1ncccn1)c1ccc(Cl)c([N+](=O)[O-])c1 | 1 | nt | nt | nt | nt | nt
O=C(OCCc1ccccc1)c1cc(O)c(O)c(O)c1 | 54* | nt | nt | nt | 41* | 75*
CC(=O)Nc1ccc(N=Cc2nc(-c3ccc(C)cc3)oc2O)cc1 | 90* | 64* | 65* | 2 | 60* | 61*
O=C(CN1C(=O)c2ccc([N+](=O)[O-])cc2C1=O)Nc1cc(S(=O)(=O)N2CCOCC2)ccc1Cl | 0 | nt | nt | nt | nt | nt
Cc1ccc(C)n1-c1sc2c(c1C(=O)O)CCCC2 | 70* | -56 | 37 | -3 | 17 | 49*
Oc1[nH]c2ccccc2c1N=Nc1ccc(F)cc1 | -191 | -15 | 17 | 0 | nt | nt
COc1ccc(C(CNC(=O)c2cccc(S(=O)(=O)N3CCCCC3)c2)N2CCCC2)cc1 (stereo unspecified) | -2 | nt | nt | nt | nt | nt
O=C(c1ccccc1)c1ccc(O)cc1O | 154* | -39 | 7 | 1 | 123* | 137*
NC(=O)CC(NC(=O)Cc1ccc(Cl)cc1)c1ccc(NCCOc2ccccc2)c([N+](=O)[O-])c1 (stereo unspecified) | 8 | nt | nt | nt | nt | nt
CN(C)Cc1c(O)ccc2c(-c3ccccc3)cc(=O)oc12 | -1 | -13 | -16 | 0 | nt | nt
NC(=O)C1CCN(C(=O)C2CCC(=O)N(C3CCCCCC3)C2)CC1 (stereo unspecified) | -7 | nt | nt | nt | nt | nt
O=C(NCc1cccnc1)c1ccc(S(=O)(=O)N2CCCCC2)cc1 | 1 | 9 | 24 | 0 | nt | nt
CC(C)c1ccc(CN2CCC(Oc3ccc(C(=O)N4CCCC4)cc3)CC2)cc1 | 3 | nt | nt | nt | nt | nt
O=C(O)/C=C/C(=O)NCc1ccccn1 | 50* | -18 | -2 | -2 | 48* | 52*
COCCN(C(=S)Nc1ccc(C)cc1)C(C)c1cccnc1 (stereo unspecified) | 4 | -12 | -2 | -2 | nt | nt
COc1ccc(Br)cc1-c1noc(-c2ccncc2)n1 | 66* | -30 | -10 | -1 | 7 | -1
COc1cccc(C2C3CN(C)CC=C3C(C#N)=C(N)C2(C#N)C#N)c1OC (stereo unspecified) | 135* | -21 | -10 | -2 | 77* | 97*
O=C(NC1CC1)C1Nc2ccc(OC(F)(F)F)cc2C2C=CCC12 (stereo unspecified) | -2 | nt | nt | nt | nt | nt
Cc1c(N2C(=O)c3ccc4c5c(ccc(c35)C2=O)CC4)c(=O)n(-c2ccccc2)n1C | 52* | -26 | 96* | 0 | 33* | 78*
COc1ccc(-c2cc(=O)oc3c(O)c(O)ccc23)cc1 | 68* | nt | nt | nt | 72* | 93*
Cc1cc(S(=O)(=O)ON2C(=O)c3ccccc3C2=O)ccc1F | 4 | nt | nt | nt | nt | nt
COc1ccc(C2(NC(C)=O)CCN(C(=O)CCC(=O)O)CC2)cc1 | 3 | 3 | 14 | 1 | nt | nt
O=C(NC(=S)N1CCCCCC1)c1ccc(Cl)cc1Cl | 43* | -2 | -4 | -5 | 11 | 6
COc1ccc(/C=N/NC(=O)CCOc2ccccc2C)cc1OC | 5 | -20 | 5 | -5 | nt | nt
SMILES | MCL1 BIM primary | Mcl1-Bid inh | Mcl1 Noxa PPI | Bim-Mcl-1 | BCLXL inh confirm | MCL1 BIM confirm
CCC(OC(=O)CNS(=O)(=O)c1ccccc1)C(=O)c1ccccc1 (stereo unspecified) | -1 | nt | nt | nt | nt | nt
c1ccc(-c2cn3nc4c(nc3n2)CCCC4)cc1 | 130* | -8 | 18 | 1 | 78* | 97*
Cc1csc(=O)n1CC(=O)OCC(=O)NCc1ccc(F)cc1 | 0 | nt | nt | nt | nt | nt
COc1ccc(C2CC(c3ccc(OC)cc3OC(C)=O)=NN2C(=O)c2ccccc2)cc1 (stereo unspecified) | 92* | nt | nt | nt | 36* | 49*
CC(=O)c1ccc(NC(=O)c2ccc3nc(-c4ccco4)c(-c4ccco4)nc3c2)cc1 | 80* | 97* | 101* | 10 | 36* | 81*
O=[N+]([O-])c1ccc(/C=C/C2=NN(c3ccccc3)C(c3ccco3)C2)cc1 (stereo unspecified) | 67* | -13 | 4 | nt | 93* | 109*
Cc1cc(-c2ccco2)c(C#N)c2nc3ccccc3n12 | 128* | nt | nt | 4 | 127* | 173*
COC(=O)CCCC1=CC2=C(c3ccccc3)C(=O)C(C)(OC(=O)C3CCCC3)C(=O)C2=CN1CCN1CCOCC1 (stereo unspecified) | 154* | -114 | 2 | nt | 68* | 86*
O=C1/C(=N\S(=O)(=O)c2cccs2)C([n+]2cccc(Cc3ccccc3)c2)=C([O-])c2ccccc21 | + | -28 | 9 | nt | + | +
COCCCn1c(=O)c2sccc2n2c(CCCC(=O)N(C)Cc3ccco3)nnc12 | -1 | nt | nt | nt | nt | nt
COc1cccc(/C=N/NC(=O)C(=O)N2CCCCCC2)c1O | 8 | nt | nt | nt | nt | nt
CCOc1cc(/C=N\NC(N)=O)cc(Br)c1OC(C)C | -3 | -8 | 16 | -5 | nt | nt
O=C(CSc1nc2ccccc2c(=O)[nH]1)c1ccc(O)c(O)c1 | 48* | -44 | 21 | 0 | 38* | 66*
CCOC(=O)c1c(C)oc2c1c(C=NCC1CCCO1)c(O)c1ccccc12 (stereo unspecified) | nt | -17 | 0 | 0 | nt | nt
O=C(NCc1ccc(F)cc1)c1c2c(nc3ccccc13)CCN(Cc1ccccc1)C2 | 7 | -52 | 2 | -1 | nt | nt
O=C1CCNc2cc3ccccc3cc21 | 131* | -88 | 60* | 4 | 114* | 144*
O=C(NC1CCN(S(=O)(=O)c2cccc(Cl)c2)CC1)C1CCCCC1 | 8 | nt | nt | nt | nt | nt
COc1ccc(C(=O)N/C(=C\c2cn(S(=O)(=O)N(C)C)c3ccccc23)C(=O)N2CCOCC2)cc1 | 7 | nt | nt | nt | nt | nt
CC(OC(=O)c1cc(=O)[nH]c2ccccc12)C(=O)c1ccccc1 (stereo unspecified) | 143* | 11 | 10 | 1 | 3 | -3
O=C(O)c1ccc(-c2ccc(/C=c3/sc4nc5ccccc5n4c3=O)o2)cc1Cl | 40* | nt | nt | nt | -13 | -21
Cc1ccc(C2NC(=O)NC(O)(C(F)(F)F)C2C(=O)c2cccs2)o1 (stereo unspecified) | 7 | -19 | 0 | -2 | nt | nt
COc1cccc2c1NC(C(=O)O)C1CC=CC21 (stereo unspecified) | 96* | 75* | 101* | 6 | 57* | 90*
FC(F)(F)c1ccccc1CN1CCC(Cc2ccccc2)CC1 | 15 | nt | nt | nt | nt | nt
COC(=O)C(Nc1nccs1)(OC)C(F)(F)F (stereo unspecified) | 68* | -31 | -13 | -4 | 71* | 106*
O=C(O)C1Nc2c(O)cc(Cl)c([N+](=O)[O-])c2C2C=CCC12 (stereo unspecified) | 101* | 97* | 105* | 9 | 43* | 101*
